How the values were obtained:
Experiment in all cases: PBM binding z-score (relative to random genomic background probes); higher = stronger binding; sequences stand for … in GC…GCGATTGACAGCGTAGAATGAAGG
[1] = test system: PPARg:RXRa DBDmut IVT, anti-RXR (DBD mutation: RXRa K156A/R161A, NR concentration 270 nM, RXRa partner concentration 90 nM)
Method in brief: (§1)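 On custom Agilent 4×180K arrays, double-stranded probes with 34-nt variable regions carried direct-repeat seeds, single-nucleotide variants, half-site ablations or random human genomic background. Ligand-free nuclear receptor dimers were applied for 1 h, and binding was read with antibodies against each partner (one per run). Binding z-scores come from regression-normalized fluorescence, with the random background probes as reference.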

[2] = test system: PPARg:RXRa IVT, anti-PPARg (NR concentration 270 nM, RXRa partner concentration 90 nM)
Method in brief: as §1

[3] = test system: PPARg DBDmut:RXRa IVT, anti-PPARg (DBD mutation: PPARg1 K132A/R137A, NR concentration 270 nM, RXRa partner concentration 90 nM)
Method in brief: as §1

[4] = test system: PPARg DBDmut IVT, anti-PPARg (DBD mutation: PPARg1 K132A/R137A, NR concentration 270 nM)
Method in brief: as §1

[5] = test system: PPARg homodimer (NR concentration 180 nM)
Method in brief: as §1

[6] = test system: PXR:RXRa (NR concentration 270 nM, RXRa partner concentration 90 nM)
Method in brief: as §1

[7] = test system: PXR homodimer (NR concentration 270 nM)
Method in brief: as §1

[8] = test system: RARa:RXR (NR concentration 270 nM, RXRa partner concentration 90 nM)
Method in brief: as §1

[9] = test system: RARa homodimer (NR concentration 270 nM)
Method in brief: as §1

[10] = test system: RARb:RXRa (NR concentration 270 nM, RXRa partner concentration 90 nM)
Method in brief: as §1

| Sequence | PBM binding z-score [1] | PBM binding z-score [2] | PBM binding z-score [3] | PBM binding z-score [4] | PBM binding z-score [5] | PBM binding z-score [6] | PBM binding z-score [7] | PBM binding z-score [8] | PBM binding z-score [9] | PBM binding z-score [10] |
| --- | --- | --- | --- | --- | --- | --- | --- | --- | --- | --- |
| AGTCAAAGTTCAATAGGTAACGTAAGATTCAGCT | 1.07 | 3.4 | 1.2 | 1.2 | 2.73 | 4.19 | 3.15 | 3.34 | 1.83 | 4.8 |
| AGAATGAGGTTATACGTAGATCAGGGTAGAAAGT | 4.24 | 2.33 | 1.07 | 0.356 | 1.01 | 1.35 | 0.929 | 1.86 | 0.591 | 1.59 |
| CGTCAAAGTTAAACTAAGGTAACGTAAAGCACGC | 0.269 | 0.719 | 0.529 | 0.672 | 0.0557 | 0.525 | 0.364 | 1.08 | 0.284 | 0.845 |
| TCTTGTAGATCAAAGGTTATGAAAGCCGAAGCCT | 2.32 | 3.32 | 0.577 | 0.452 | 1.12 | 1.88 | 0.0149 | 3.07 | -0.114 | 1.79 |
| CCTATCAGGCCAGGGTCACTCAAGCATTTCGCTT | 0.0359 | 1.06 | -1.33 | -0.669 | 1.28 | 2.59 | -0.206 | 3.5 | 0.157 | 2.74 |
| TCTAGCAGGCCAGAGGATCACTCAAGAGGTACGG | 0.493 | -0.268 | -0.802 | -1.11 | -1.15 | -0.557 | -0.932 | -0.354 | -1.38 | -0.18 |
| CCTAGCAGGCCAATCTGCGTCACTCAAGGCTTGA | 1.32 | -0.303 | -1.31 | -0.968 | -0.505 | -0.683 | -0.513 | -0.426 | -0.164 | 0.0378 |
| TCTGCTAGGTCAGTTGGTCAGCGAACGAGCTGCC | 2.76 | 3.21 | -0.0304 | 0.518 | 0.0639 | 0.0473 | -0.82 | 0.461 | -1.14 | 3.55 |
| TTACCAAGGTGAGCTTAGGTCGTTGATCCAACTC | 1.61 | 1.67 | -0.375 | -0.536 | -0.601 | 1.62 | -0.264 | 0.665 | -0.83 | 1.36 |
| TCGTGTAGATCAATAGAGGTTAAGAAAGTGCGCT | 1.64 | 0.537 | -0.0229 | -0.0334 | 0.586 | 2.99 | 0.386 | 1.79 | 0.575 | 0.822 |
| ATCGAAAGGTCGTGAGGTGAGCATACAGAAAGGC | 0.297 | 2.79 | 1.33 | 0.333 | 0.137 | 2.77 | 0.261 | 3.85 | 0.316 | 3.89 |
| ATTAGCAGGCCAAGGGTCACTCAAGATTAGTCCG | 0.795 | 3.76 | 0.0508 | 0.161 | 1.61 | 3.2 | -0.179 | 4.06 | 0.0408 | 3.62 |
| ATACAAAGGTGATCGTGAGGTCGTTGATACTAAC | 1.15 | 2.15 | 1.05 | 0.894 | 1.53 | 4.07 | 1.38 | 3 | 1.26 | 2.54 |
| AGAATGAGGTTATACCTAGATCAGGGAAGAAAGT | 2.11 | 2.02 | 1.05 | 0.686 | 0.0294 | 0.87 | 0.227 | 1.44 | -0.0854 | 1.19 |
| AGAATGAGGTTTTTAAGATCAGGGAATTGCGGTC | 0.514 | 0.257 | 0.355 | -0.0253 | -0.582 | -0.38 | -0.508 | -0.216 | 0.273 | 0.0304 |
| ATATGTGGGTTAAGGGTCATTCAGGTTGGTTCGC | 7.01 | 7.51 | 2.4 | 2.39 | 3.88 | 5.53 | 3.93 | 6.07 | 3.29 | 3.59 |
| CAAACTAGGTCACCGGAAGGTCAAAGTGCGCATG | 8.63 | 8.94 | 1.75 | 1.74 | 7.29 | 6.12 | 1.81 | 7.59 | 2.46 | 5.39 |
| CGACCTAGGTCAAGGACAGTGAATCTCCGCACGC | 4.04 | 3.83 | 0.362 | -0.346 | 2.36 | 1.6 | -0.248 | 2.45 | 0.805 | 4.13 |
| CCTACTGGGCCAAGAAGGTCATTGATGCCGATAA | 3.62 | 3.76 | -1.15 | -1.07 | 1.85 | 3.13 | 1.54 | 3.23 | 0.531 | 2.76 |

| Sequence | PBM binding z-score [1] | PBM binding z-score [2] | PBM binding z-score [3] | PBM binding z-score [4] | PBM binding z-score [5] | PBM binding z-score [6] | PBM binding z-score [7] | PBM binding z-score [8] | PBM binding z-score [9] | PBM binding z-score [10] |
| --- | --- | --- | --- | --- | --- | --- | --- | --- | --- | --- |
| CTACCAAGGTGAACAAGGACGTTGATTACTATTC | 2.52 | 2.17 | 0.0703 | 0.657 | 0.761 | 0.356 | 0.295 | 0.5 | 0.187 | 1.55 |
| TCTTGTAGATCAATAGAGGTTAAGAATGTGCGCT | 2 | 1.37 | 0.489 | 0.485 | 0.502 | 1.65 | 0.282 | 1.86 | 0.562 | 0.764 |
| CGTCCAAGGTCAGAGAGGGCAGTGAATGCCGAGT | 2.19 | 2.6 | -0.519 | -0.66 | 1.84 | 3.91 | 6.38 | 3.14 | 0.679 | 4.88 |
| CCATACAGGTGAGAAGGTAACTCAGCCTCGATTA | 2.08 | 1.63 | 0.397 | 0.148 | 0.629 | 0.166 | 0.14 | 0.725 | 1.02 | 0.628 |
| TAGCCTGGGTCATGCGGGCCAGTATAGTGTCGGC | 0.519 | 2.76 | -0.229 | 0.545 | 0.758 | 1.64 | -0.615 | 2.42 | -0.605 | 3.18 |
| ACTTACGGGTCAACGAGGTTTTAGCACGCGTATA | 3.23 | 3.96 | 0.283 | 0.441 | 2.07 | 4.02 | -0.016 | 4.35 | 0.666 | 4.07 |
| CGTCAAAGTTCAACTATGGTAACGTAAAGCACGC | 0.569 | 1.9 | 1.06 | 1.31 | 3.74 | 4.94 | 4.27 | 4.14 | 2.09 | 5.33 |
| ATCTCTCGGTAACAAGTTCAGTGAAAGAGAGGAC | -0.852 | 0.6 | 0.792 | 1.21 | 0.807 | 1.46 | 1.77 | 0.694 | 0.38 | 1.49 |
| AGAATGAGGTTACCAAAGATCGGGGAAACGCTTG | 4.19 | 3.16 | 0.767 | -0.00143 | 0.441 | 1.3 | -0.247 | 1.86 | -0.246 | 2.09 |
| ATCGAAAGGTCGAAGATGAGTATACCCACCCGAA | -0.341 | 1.22 | 0.714 | 0.471 | 1.15 | 1.97 | 0.241 | 2.66 | 0.939 | 3.69 |
| ATCTCTAGGTAAAGTTCAGTGAAAGATCGATAGA | 2.6 | 2.6 | 1.37 | 0.916 | 1.68 | 2.11 | 1.93 | 1.86 | 1.27 | 2.86 |
| AGATGTAGGTTAAGGGTCATTCAGGTTGGTTCGC | 7.33 | 7.46 | 1.97 | 1.04 | 3.44 | 5.52 | 3.11 | 6.2 | 2.4 | 3.66 |
| CCGACTGGGGCAGAAAAGTTACCATACCATCCGG | 1.36 | 0.746 | -1.85 | -1.61 | 0.0393 | -0.593 | -0.395 | -0.848 | 0.0243 | -0.0999 |
| GCGTATAGGTAATACAAGGTGAAAGTCCGATTGT | 1.36 | 1.33 | 0.339 | -0.802 | 0.129 | 0.699 | -0.0902 | 1.12 | 0.521 | 0.576 |
| GCTCGGAGGACAAGTTCAGAGCTTTGTCCGTAGA | -0.557 | -0.546 | -1.36 | -1.47 | -0.526 | 0.977 | 0.281 | 0.489 | -1.39 | 1.92 |
| TCTGGTAGATCAGCAGGTTAAGAAAGCTGGCCAA | 0.973 | -0.29 | -0.344 | -0.477 | -0.534 | -0.014 | -0.669 | 0.363 | -0.495 | 0.127 |
| CGAACTAGGTCATCCAGGACGGTGAATACATTGA | 7.81 | 8.21 | 2.02 | 0.711 | 0.484 | 1.5 | 0.391 | 2.02 | 0.0502 | 3.78 |
| AGAATGAGGTAACCAAAGATCAGGGAAACGCTTG | 3.05 | 2.17 | 1.22 | 1.42 | -0.124 | 0.0437 | -0.0264 | 0.577 | 0.155 | 0.403 |
| CCTAGCAGGCCAATCTCGGTCACTCAAGGCTTGA | 1.96 | 1.29 | -0.633 | -1.57 | 0.0271 | -0.17 | -0.412 | 0.0359 | -0.713 | 1.34 |
